Measurements as given in PubChem BioAssay (NCATS).
Activity calls are given as the source filed them. A call without a number means that no potency is given here. The call rests on the fitted dose curve; in most records, active means well fitted inhibition curve with a large enough effect; inconclusive means small, poorly fitted or top-dose-only effect; inactive means flat fitted curve, though single readings scatter.

biological target: DNA polymerase III PolC-type (Bacillus subtilis (strain 168)) (UniProt P13267); experiment: qHTS Validation Assay for the Inhibitors of DNA Replication in Gram-Positive Bacteria (AID 485295); details: Gram-positive bacterial DNA replication assay; series mostly up to 57.1 µM
Sequence (P13267 whole entry, looked up): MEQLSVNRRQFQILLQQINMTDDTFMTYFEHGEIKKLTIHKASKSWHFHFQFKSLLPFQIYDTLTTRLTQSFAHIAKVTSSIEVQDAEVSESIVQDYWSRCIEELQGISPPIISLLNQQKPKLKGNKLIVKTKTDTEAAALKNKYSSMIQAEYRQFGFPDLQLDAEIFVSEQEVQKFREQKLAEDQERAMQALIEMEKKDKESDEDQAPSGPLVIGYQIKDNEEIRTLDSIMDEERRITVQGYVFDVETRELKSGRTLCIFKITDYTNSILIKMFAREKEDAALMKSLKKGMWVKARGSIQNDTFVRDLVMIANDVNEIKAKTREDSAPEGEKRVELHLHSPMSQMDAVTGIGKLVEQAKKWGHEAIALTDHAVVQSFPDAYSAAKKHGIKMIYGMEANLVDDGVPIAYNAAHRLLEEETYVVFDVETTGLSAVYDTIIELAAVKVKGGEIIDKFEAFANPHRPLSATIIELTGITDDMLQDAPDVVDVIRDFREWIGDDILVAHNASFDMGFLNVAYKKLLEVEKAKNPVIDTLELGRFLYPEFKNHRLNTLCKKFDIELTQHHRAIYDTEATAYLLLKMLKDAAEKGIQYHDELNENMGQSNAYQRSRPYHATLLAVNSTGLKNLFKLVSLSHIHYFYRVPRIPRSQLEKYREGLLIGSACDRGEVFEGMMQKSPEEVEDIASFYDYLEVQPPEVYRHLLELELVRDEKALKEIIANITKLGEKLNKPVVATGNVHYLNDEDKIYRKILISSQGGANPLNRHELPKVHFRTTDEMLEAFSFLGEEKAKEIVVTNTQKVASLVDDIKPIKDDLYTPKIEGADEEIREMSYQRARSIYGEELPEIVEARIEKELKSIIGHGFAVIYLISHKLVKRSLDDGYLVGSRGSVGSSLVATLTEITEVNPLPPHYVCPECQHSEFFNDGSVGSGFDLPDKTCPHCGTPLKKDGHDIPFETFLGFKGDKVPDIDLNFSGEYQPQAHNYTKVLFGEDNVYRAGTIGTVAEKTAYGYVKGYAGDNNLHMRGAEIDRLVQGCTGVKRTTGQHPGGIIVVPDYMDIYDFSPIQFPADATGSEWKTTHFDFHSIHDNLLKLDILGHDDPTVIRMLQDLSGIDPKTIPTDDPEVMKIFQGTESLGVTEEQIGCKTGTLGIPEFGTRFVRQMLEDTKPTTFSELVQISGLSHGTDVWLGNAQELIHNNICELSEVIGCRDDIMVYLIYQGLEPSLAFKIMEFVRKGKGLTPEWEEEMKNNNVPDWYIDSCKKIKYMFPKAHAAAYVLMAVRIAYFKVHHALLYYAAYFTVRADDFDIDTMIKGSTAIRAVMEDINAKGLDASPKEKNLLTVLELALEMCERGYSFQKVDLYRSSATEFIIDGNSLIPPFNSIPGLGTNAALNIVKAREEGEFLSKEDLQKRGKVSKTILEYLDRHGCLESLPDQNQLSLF
Protocol: B Subtilis DNA polymerase III holoenzyme complex was assayed for DNA production by fluorescent detection of the double-stranded DNA product with PicoGreen dye. The holoenzyme complex was reconstituted from the following purified protein components: DNA Polymerase III, beta subunit processivity factor, SSB single-stranded DNA binding protein, and Primase. Single-stranded, circular M13Gori was used as a substrate with dNTPs and NTPs also supplied to the substrate reagent. Compounds from the NCGC collection were incubated with the holoenzyme mixture for […] at room temperature to allow binding to occur, and then the reaction was started by the addition of substrate. After 30 min incubation at room temperature, PicoGreen solution containing EDTA was added to stop the reaction and to visualize the double-stranded DNA produced. Reaction progress was measured in a ViewLux CCD imager in fluorescence intensity mode by using 480 nm excitation and 540 nm emission filter set.
1. Thaw screening compounds.
2. Label assay plates. Prepare pipette tips, reagent reservoirs, buffers and controls.
1. Thaw Enzymes, DNA template, Nucleotides and PicoGreen dye concentrate. Thawed enzymes are stable on ice for ~1
week. Other thawed components are stable indefinitely.
2. Prepare sufficient quantities of Enzyme, Substrate and PicoGreen Quench mixes (according to Table II). For the number of
compound plates being screened.
3. Ensure that the tip wash station reservoirs have clean water and turn on recirculating chiller so that the chilled deck position
1. Load 2 uL of EDTA controls (250 mM, Background, 100 % inhibition) and 2 uL of DMSO controls (Negative control, 0%
inhibition) in the screening plates (flat-bottomed black 384-well polypropylene, Greiner Bio-one).
2. Place Enzyme mix reservoir on the chiller position of the liquid handler deck. Make sure that chiller will maintain
temperature of Enzyme mix at 4degC. Substrate mix and PicoGreen Quench can be stored at room temp.
3. Program liquid handling robotics to dispense 18 uL of Enzyme mix into assay plates. Wash tips.
4. Aspirate and dispense 2 uL of compound from compound plates, mix and Incubate at room temperature for 10 minutes.
5. Aspirate 5 ul of Substrate mix, dispense into assay plates and mix by pipetting. Wash tips.
6. Incubate at room temperature (21 +/- 1 deg C) for 20 minutes.
7. Quench reactions by addition of 25 uL PicoGreen Quench mix and mix by pipetting (using HTS robotics or bulk reagent
dispenser such as a Multidrop or uFill). Keep plates in the dark or stacked until ready to read fluorescence.
8. Read fluorescence intensity of plates on plate reader using "Fluorescein (Ex 485 nm/ Em 535 nm, 0.1s)" setting.
Potency means the concentration at half of the fitted maximal effect.

| SMILES | Potency |
| --- | --- |
| C=C(C)[C@H]1Cc2c(ccc3c2O[C@@H]2COc4cc(OC)c(OC)cc4[C@@H]2C3=O)O1 | inactive |
| O=C1NCN(c2ccccc2)C12CCN(CC1COc3ccccc3O1)CC2 (centres undefined) | inactive |
| COc1ccc(C(CN(C)C)C2(O)CCCCC2)cc1 (centres undefined) | inactive |
| CCC1(C2=NCCN2)Cc2ccccc2O1 (centres undefined) | inactive |
| c1ccc(C2CC2)c(OCC2=NCCN2)c1 | inactive |
| NN=C(N)N | inactive |
| O=c1c(O)c(-c2ccc(O)c(O)c2)oc2cc(O)cc(O)c12 | 10.6 µM (active) |
| NCC1(CC(=O)O)CCCCC1 | inactive |
| N#CC(C#N)=Cc1ccc(O)c(O)c1 | inactive |
| CC(CCc1ccccc1)NC(C)C(O)c1ccc(O)cc1 (centres undefined) | inactive |
| Cc1ncc(CNC(=O)N(CCCl)N=O)c(N)n1 | inactive |
| NCC(CC(=O)O)c1ccc(Cl)cc1 (centres undefined) | inactive |
| Nc1ccncc1 | inactive |
| Cc1cccc(C)c1NC(=O)CN1CCCC1=O | inactive |
| Cc1cccc(C)c1NC1=NCCCS1 | inactive |
| C[C@@H]1O[C@@H](O[C@H]2C[C@@H](O)[C@]3(CO)[C@H]4[C@H](O)C[C@]5(C)[C@@H](C6=CC(=O)OC6)CC[C@]5(O)[C@@H]4CC[C@]3(O)C2)[C@H](O)[C@H](O)[C@H]1O | inactive |
| CC(=O)[C@H]1CC[C@H]2[C@@H]3CC[C@H]4C[C@H](O)CC[C@]4(C)[C@H]3C(=O)C[C@]12C | inactive |

| SMILES | Potency |
| --- | --- |
| c1ccc2c(c1)OCC(C1=NCCN1)O2 (centres undefined) | inactive |
| NCC(O)c1ccc(O)cc1 (centres undefined) | inactive |
| CCCN1CCC[C@@H]2Cc3[nH]ncc3C[C@H]21 | inactive |
| CN1C[C@H](CNC(=O)OCc2ccccc2)C[C@@H]2c3cccc4c3c(cn4C)C[C@H]21 | inactive |
| CCCC(C)(COC(N)=O)COC(=O)NC(C)C (centres undefined) | inactive |
| COc1ccccc1N1CCNCC1 | inactive |
| Fc1ccc(C(OCCN2CCN(CCCc3ccccc3)CC2)c2ccc(F)cc2)cc1 | inactive |
| CC[C@@H](CO)NC(=O)[C@@H]1C=C2c3cccc4c3c(cn4C)C[C@H]2N(C)C1 | 16.8 µM (active) |
| CNCC(O)c1ccc(O)cc1 (centres undefined) | inactive |
| O=c1[nH]c2ccccc2n1CCCN1CCC(n2c(=O)[nH]c3cc(Cl)ccc32)CC1 | inactive |
| Cc1cc2c(C(C)C)c(O)c(O)c(C=O)c2c(O)c1-c1c(C)cc2c(C(C)C)c(O)c(O)c(C=O)c2c1O | 10.6 µM (active) |
| CCCN1CCC[C@@H]2Cc3nc(N)ncc3C[C@H]21 | inactive |
| CC(C)=CCOc1c2occc2cc2ccc(=O)oc12 | inactive |
| COC[C@H]1OC(=O)c2coc3c2[C@@]1(C)C1=C(C3=O)C2CCC(=O)[C@@]2(C)C[C@H]1OC(C)=O (some centres undefined) | inactive |
| CC(=O)[C@H]1CC[C@H]2[C@@H]3CC[C@H]4C[C@](C)(O)CC[C@]4(C)[C@H]3CC[C@]12C | inactive |
| CC(O)(CS(=O)(=O)c1ccc(F)cc1)C(=O)Nc1ccc(C#N)c(C(F)(F)F)c1 (centres undefined) | inactive |
| Cc1ccc(S(=O)(=O)N[C@@H](CCCCN)C(=O)CCl)cc1 | inactive |
